Out of some 48,000 compounds screened, about 13,000 (27%) showed an effect of 50% or more. The list shows a part of the results.
system: Wolbachia pipientis; assay: Anti-Wolbachia Cell-Based Screen; format: functional; design: scale not given: in the data most compounds retested in dose-response had high values; conditions: 5 µM

SMILES | Percent Effect [%]
O=C(CN1C(=O)c2ccccc2CS1(=O)=O)c1ccccc1 | -5.153
CSC1(CNC(=O)NC(C)c2ccc(F)c(F)c2)CCOCC1 (centres undefined) | -14.87
NC(=O)C1CCCN(C(=O)c2cnc3c(cnn3C3CCCC3)c2)C1 (centres undefined) | -9.879
O=C(Nc1ccc2c(c1)OC1(CCCCC1)O2)c1ccc(=O)[nH]n1 | 13.01
CSc1nc(N)cc(N2C[C@@H]3CC[C@H](C2)N(Cc2cscn2)C3=O)n1 | 0.1745
CN(Cc1noc2c1CCCC2)C(=O)CN1C(=O)COc2ccccc21 | -4.066
Cc1cc(CNc2cc(Cl)ccc2Cl)no1 | -3.438
Cc1ccsc1[C@@H]1CCN(C(=O)CCC(=O)c2ccccc2)C[C@H]1O | -8.391
Cc1ccc(CN2CC[C@@H]3CN(S(C)(=O)=O)CCO[C@@H]3C2)o1 | -7.086
O=C(c1cnc(NCCC2CCCO2)c(Cl)c1)N1CCCCC1 (centres undefined) | -6.452
COCCC(=O)NCc1ccc(-c2ccccc2C(=O)O)nc1 | 88.43
COCc1nnc(C(=O)N(C)Cc2cnc3ccccn23)o1 | -16.21
O=C(O)C(F)(F)F.O=C1COC2(CCN(Cc3ccoc3)CC2)CN1CCn1cccn1 | 2.726
CCc1ccc(S(=O)(=O)N2CCC3(CC(C(=O)NC)=NO3)C2)cc1 (centres undefined) | 16.22
Cc1cccc(C(C)(C)CNC(=O)CCSc2nnnn2C)c1 | -0.1425
CNS(=O)(=O)CCCNC(C)(C)c1nc(C)cs1 | 1.727
CNS(=O)(=O)c1ccc(C(=O)N2CCCC2c2ccccc2C)o1 (centres undefined) | 116.1
COC(=O)CCNC(=O)c1cccc(C(=O)N(C)c2ccccc2)c1 | 2.44
CCc1nc(CNC2CCCCNC2=O)cs1 (centres undefined) | -6.937
O=C(C[S+]([O-])Cc1ccc(F)cc1Cl)N1CCc2sccc2C1 (centres undefined) | -9.716

SMILES | Percent Effect [%]
CCOC(C)c1nc(CN2CCN(Cc3cccnc3)CC2)cs1 (centres undefined) | -1.889
O=C(NC1CC1)[C@@]12CCO[C@@H]1CCN(Cc1ccc3c(c1)OCO3)C2.O=C(O)C(F)(F)F | 117
Cc1cc(S(=O)(=O)N2CCC(N3CCC(O)C3)CC2)c(Cl)cc1Cl (centres undefined) | -12.47
COc1c(C)cnc(CN2CCC(N(C)C(=O)C(C)OC)CC2)c1C (centres undefined) | 99.72
O=C(c1cccnc1SCc1ccccc1)N1CC[C@@H](O)C1 | 159.2
CC(=O)N1CCCC1c1cccc(Cc2ccccc2Cl)n1 (centres undefined) | 110.5
O=C(NCC(F)(F)F)C(c1cccnc1)N1CCOCC1 (centres undefined) | -10.65
COCCC(=O)N1CC[C@H]2C(=O)N(c3ccsc3)CCO[C@H]2C1 | -5.602
CCn1ncc2c1C(COC)N(C(=O)c1cscn1)CC2.O=C(O)C(F)(F)F (centres undefined) | 99.84
Cn1c(CN2CCOC(c3nc(C(C)(C)C)n[nH]3)C2)nnc1C1CC1 (centres undefined) | 2.258
COC(=O)NCC(=O)NCC1(c2c(F)cccc2F)CCCC1 | 1.826
CN(Cc1cnn(C)c1)C(=O)CN1CCCC(Cn2cncn2)C1 (centres undefined) | 99.58
Cc1csc2ncc(-c3ccnc(N4CCN(C)CC4)n3)c(=O)n12 | 4.781
CC(=O)N1Cc2cnc(C(C)(C)C)nc2C1 | -14.29
O=C1CCC2(CCCN(C(=O)c3ncc[nH]3)C2)CN1CCc1c[nH]cn1 (centres undefined) | 2.094
COc1cccc2c1OCC(C(=O)N(C)CCCc1cnn(C)c1)C2 (centres undefined) | -4.921
CS(=O)(=O)c1cccc(C(N)c2ccc(F)c(F)c2)c1.Cl (centres undefined) | -2.394
CN(C)C(=O)COC[C@]12COC[C@H]1CN(Cc1ccccc1)C2.O=C(O)C(F)(F)F | 108.4
CC(=O)N1CCCC1c1ccc(C(=O)N2CCOCC2)s1 (centres undefined) | -4.925
CCc1ccccc1OC1CN(CC2CCOC2)C1 (centres undefined) | 1.155

SMILES | Percent Effect [%]
CCN(Cc1ccncc1)Cc1cn(-c2ccccc2)nn1 | -1.691
Cc1ncsc1CCC(=O)NCc1csc(N2CCCC2)n1 | 13.92
Cc1cc(NC(=O)CN2CCn3c(C)nnc3C2)no1 | 3.854
O=C(CN1CCCC1c1nc(-c2ccccc2)no1)N1CCOCC1 (centres undefined) | 6.777
CCCC(=O)NCC(=O)NC(c1ccc(Cl)cc1)C(F)(F)F (centres undefined) | -4.192
O=C(NCCCN1CCC(OC2CCCCC2)CC1)C1CCCC1 | -7.761
Cn1nc(Cl)cc1C(=O)N1CCC(C(=O)c2nc3ccccc3s2)CC1 | 97.43
COCCN(C)Cc1cc(Cl)ccc1OCC(O)CN1CCCCCC1 (centres undefined) | 95.86
Cc1ccsc1CN(Cc1ncccc1C(=O)O)C1CC1 | -1.02
CC(C)(C)c1coc([C@@H]2COCCN2Cc2ncc[nH]2)n1 | -0.9304
Cn1cc(C(NCc2ccc(F)cc2)c2cccc(F)c2)cn1 (centres undefined) | -2.157
CC(C)S(=O)(=O)N1CCCC(c2cccc(C(=O)O)c2)C1 (centres undefined) | 13.9
COc1nc2c(cc1C(=O)NCCCc1csc(N)n1)CCC2 | -5.437
Cl.Cl.OC(CN1CCN(Cc2cccc(F)c2)CC1)C1CC1 (centres undefined) | -1.915
N[C@@H]1CC[C@@H](Nc2nccc(CCC(F)(F)F)n2)C1 | -1.257
Cn1ccnc1CN1CCCC1Cn1cccn1 (centres undefined) | 107.8
O=C(CS(=O)(=O)Cc1nnnn1C1CC1)NCCc1ccccc1 | -17.89
Cc1cc(C(=O)N(C)Cc2cnn(C)c2)c(NC(=O)C(C)(C)C)s1 | -6.693
Cc1nc(COC[C@@H]2CC[C@H]3[C@H](CCN3C(=O)C3CC3)O2)cs1 | -1.141
